Measured values taken from the supplement of paper PMC10849652.
About 8,800 targets were measured; listed, in parts, are those with a hit and a random draw of the rest. About 0.5% of all pairs of compound and target were hits. A number with no mark means an inactive call.

How the values were obtained:
Assay in all cases: log2 fold change, soluble protein after heating vs DMSO (PISA); higher = thermal stabilisation; K562 lysate, 10 uM; active = over 0.2 and 3.5 SD of the protein, either way, in both replicates (recomputed)
ibrutinib = compound: C=CC(=O)N1CCC[C@@H](n2nc(-c3ccc(Oc4ccccc4)cc3)c3c(N)ncnc32)C1 [ibrutinib]
Summary of the method: (§1)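 The values are log-two fold changes in thermal stability compared with solvent controls and come from duplicates. They were obtained by TMTpro 16plex LC-MS/MS, with channel sums equalised, on the supernatant after 21,000xg for 90 min. That supernatant came from crude K562 extract at 1 mg/mL protein treated with 10 μM compound for 30 min, heated for 3 min across 48°C-58°C, pooled and brought to 0.5% NP-40 at 4°C.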

[1] = compound: CC(=O)c1cnc2ccc(-c3cc(Cl)c(O)c(Cl)c3)nc2c1N[C@H]1CC[C@H](CN(C)C)CC1
Summary of the method: as §1

ralimetinib = compound: CC(C)(C)Cn1c(N)nc2ccc(-c3[nH]c(C(C)(C)C)nc3-c3ccc(F)cc3)nc21 [ralimetinib]
Summary of the method: as §1

[2] = compound: CC(C)(O)CC(=O)NCCn1ccc2ncnc(Nc3ccc(Oc4cccc(C(F)(F)F)c4)c(Cl)c3)c21
Summary of the method: as §1

[3] = compound: CC(C)C1=C2N=C(C=C(N2N=C1)NCC3=CC=CC=C3)NCCCCCCN
Summary of the method: as §1

[4] = compound: CC1=C(C(CC(=O)N1)C2=CC=C(C=C2)C(F)(F)F)C(=O)NC3=C(C=C4C(=C3)C=NN4)F
Summary of the method: as §1

[5] = compound: CC1=C(C2=C(C=C1)C(=O)C3=CC=CC=C3N2CCCN)C
Summary of the method: as §1

[6] = compound: CC1=C(C=C(C=C1)NC(=O)C2=CC(=CC=C2)C(C)(C)C#N)NC3=CC4=C(C=C3)N=CN(C4=O)C
Summary of the method: as §1

[7] = compound: CC1=C(C=C(C=C1)NC(=O)C2=CC(=CC=C2)N(C)C)NC(=O)C3=CC=C(C=C3)O
Summary of the method: as §1

[8] = compound: CC1=CC=C(C=C1)SC2=C3C=C(SC3=CN=C2)C(=O)N
Summary of the method: as §1

Sequence of UniProt Q8TDI0 (Q8TDI0 whole entry, looked up): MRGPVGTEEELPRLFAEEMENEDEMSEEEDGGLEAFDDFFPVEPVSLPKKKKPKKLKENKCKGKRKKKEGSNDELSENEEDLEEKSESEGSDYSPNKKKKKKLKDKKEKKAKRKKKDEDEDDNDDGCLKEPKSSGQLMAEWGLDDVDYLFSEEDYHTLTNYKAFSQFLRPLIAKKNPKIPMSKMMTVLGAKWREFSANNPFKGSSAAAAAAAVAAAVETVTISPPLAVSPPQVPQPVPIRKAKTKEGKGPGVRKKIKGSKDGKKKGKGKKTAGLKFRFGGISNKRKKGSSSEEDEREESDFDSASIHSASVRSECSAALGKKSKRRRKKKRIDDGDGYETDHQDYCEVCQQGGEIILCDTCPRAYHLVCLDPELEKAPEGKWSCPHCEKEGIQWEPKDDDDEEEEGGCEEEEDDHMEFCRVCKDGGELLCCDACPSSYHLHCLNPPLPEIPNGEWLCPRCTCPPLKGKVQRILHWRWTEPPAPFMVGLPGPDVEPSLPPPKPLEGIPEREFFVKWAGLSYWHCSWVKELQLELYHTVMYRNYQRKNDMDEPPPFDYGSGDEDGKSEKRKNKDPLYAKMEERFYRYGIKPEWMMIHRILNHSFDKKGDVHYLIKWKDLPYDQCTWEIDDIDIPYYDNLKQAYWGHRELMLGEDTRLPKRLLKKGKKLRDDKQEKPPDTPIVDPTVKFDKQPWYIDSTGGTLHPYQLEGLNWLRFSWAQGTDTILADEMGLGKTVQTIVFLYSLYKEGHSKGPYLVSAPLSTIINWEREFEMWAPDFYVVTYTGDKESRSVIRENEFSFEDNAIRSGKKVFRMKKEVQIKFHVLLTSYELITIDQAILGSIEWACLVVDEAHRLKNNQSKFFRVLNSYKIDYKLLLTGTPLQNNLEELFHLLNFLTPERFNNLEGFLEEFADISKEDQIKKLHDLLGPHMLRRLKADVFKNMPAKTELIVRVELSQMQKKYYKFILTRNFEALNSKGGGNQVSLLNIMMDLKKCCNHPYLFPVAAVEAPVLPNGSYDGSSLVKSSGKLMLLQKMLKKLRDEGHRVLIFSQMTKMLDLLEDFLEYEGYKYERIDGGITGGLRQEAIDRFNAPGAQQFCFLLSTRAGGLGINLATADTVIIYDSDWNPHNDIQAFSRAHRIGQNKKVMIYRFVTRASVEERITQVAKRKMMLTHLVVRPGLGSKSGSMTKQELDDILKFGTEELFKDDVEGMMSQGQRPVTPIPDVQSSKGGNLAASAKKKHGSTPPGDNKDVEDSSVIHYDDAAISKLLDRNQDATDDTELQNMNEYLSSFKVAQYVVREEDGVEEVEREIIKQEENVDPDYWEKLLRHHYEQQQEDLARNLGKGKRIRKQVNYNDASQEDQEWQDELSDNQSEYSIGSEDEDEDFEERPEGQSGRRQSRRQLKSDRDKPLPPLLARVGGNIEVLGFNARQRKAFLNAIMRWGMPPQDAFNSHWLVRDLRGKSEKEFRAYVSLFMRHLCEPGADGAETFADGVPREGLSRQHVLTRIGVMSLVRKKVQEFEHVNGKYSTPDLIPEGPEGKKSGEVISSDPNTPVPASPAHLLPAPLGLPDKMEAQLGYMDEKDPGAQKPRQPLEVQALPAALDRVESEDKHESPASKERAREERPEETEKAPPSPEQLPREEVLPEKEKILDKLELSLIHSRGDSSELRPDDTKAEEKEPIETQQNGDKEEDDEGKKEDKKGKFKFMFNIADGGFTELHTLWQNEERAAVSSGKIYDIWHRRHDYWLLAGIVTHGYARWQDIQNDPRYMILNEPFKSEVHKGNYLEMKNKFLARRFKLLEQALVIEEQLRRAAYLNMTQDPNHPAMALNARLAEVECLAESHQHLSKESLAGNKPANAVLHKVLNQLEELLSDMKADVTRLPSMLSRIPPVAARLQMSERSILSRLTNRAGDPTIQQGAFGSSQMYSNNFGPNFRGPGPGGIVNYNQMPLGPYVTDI
Sequence of UniProt Q13111 (Q13111 whole entry, looked up): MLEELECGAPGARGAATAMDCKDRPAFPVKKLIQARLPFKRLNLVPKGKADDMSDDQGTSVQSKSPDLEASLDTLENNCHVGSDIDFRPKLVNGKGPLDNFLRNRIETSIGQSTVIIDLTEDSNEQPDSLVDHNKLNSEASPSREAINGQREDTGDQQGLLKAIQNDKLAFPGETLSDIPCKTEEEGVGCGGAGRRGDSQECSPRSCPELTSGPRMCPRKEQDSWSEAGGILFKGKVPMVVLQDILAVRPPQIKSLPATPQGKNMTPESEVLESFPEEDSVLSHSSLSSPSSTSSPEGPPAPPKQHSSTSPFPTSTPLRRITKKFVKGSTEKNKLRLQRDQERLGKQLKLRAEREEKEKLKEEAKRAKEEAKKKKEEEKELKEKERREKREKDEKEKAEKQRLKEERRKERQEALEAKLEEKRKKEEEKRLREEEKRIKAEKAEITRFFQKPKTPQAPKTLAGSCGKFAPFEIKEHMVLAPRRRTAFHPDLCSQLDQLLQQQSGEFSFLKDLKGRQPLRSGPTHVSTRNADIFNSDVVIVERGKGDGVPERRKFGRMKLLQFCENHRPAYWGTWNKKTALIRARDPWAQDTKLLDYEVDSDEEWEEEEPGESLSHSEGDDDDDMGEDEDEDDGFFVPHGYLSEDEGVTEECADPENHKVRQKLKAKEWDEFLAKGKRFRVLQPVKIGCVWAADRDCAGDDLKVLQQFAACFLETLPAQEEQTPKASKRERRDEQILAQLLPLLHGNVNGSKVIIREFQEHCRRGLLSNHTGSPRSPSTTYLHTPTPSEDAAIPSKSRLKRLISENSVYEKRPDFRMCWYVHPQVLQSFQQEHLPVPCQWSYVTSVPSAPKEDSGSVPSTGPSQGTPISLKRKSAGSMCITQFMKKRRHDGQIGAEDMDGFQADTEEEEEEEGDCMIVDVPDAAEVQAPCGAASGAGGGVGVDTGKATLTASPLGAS
Sequence of UniProt Q9UEE9 (Q9UEE9 whole entry, looked up): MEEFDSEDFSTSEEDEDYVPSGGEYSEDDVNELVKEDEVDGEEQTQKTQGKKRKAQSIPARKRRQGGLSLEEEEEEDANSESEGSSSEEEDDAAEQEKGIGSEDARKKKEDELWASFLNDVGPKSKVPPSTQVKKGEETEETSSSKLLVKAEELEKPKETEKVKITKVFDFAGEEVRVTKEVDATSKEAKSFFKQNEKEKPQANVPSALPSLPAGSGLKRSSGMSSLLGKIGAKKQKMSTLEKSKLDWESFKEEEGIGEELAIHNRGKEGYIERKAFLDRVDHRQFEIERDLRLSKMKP
Sequence of UniProt O75909 (O75909 whole entry, looked up): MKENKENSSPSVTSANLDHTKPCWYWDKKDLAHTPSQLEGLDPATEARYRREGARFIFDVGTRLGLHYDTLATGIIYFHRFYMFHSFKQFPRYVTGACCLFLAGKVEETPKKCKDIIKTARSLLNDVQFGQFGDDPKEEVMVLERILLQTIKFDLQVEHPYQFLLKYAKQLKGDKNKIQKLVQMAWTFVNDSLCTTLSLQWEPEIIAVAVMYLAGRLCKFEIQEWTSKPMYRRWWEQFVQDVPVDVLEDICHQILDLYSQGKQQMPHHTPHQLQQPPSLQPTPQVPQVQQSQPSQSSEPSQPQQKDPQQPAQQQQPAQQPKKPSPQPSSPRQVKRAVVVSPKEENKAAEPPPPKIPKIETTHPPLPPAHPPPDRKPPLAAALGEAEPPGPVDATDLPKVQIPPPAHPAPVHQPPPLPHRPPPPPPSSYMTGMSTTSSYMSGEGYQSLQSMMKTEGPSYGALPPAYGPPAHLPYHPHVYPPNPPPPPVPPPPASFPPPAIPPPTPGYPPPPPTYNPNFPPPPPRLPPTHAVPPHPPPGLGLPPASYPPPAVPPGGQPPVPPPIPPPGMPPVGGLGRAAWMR
Sequence of UniProt Q96JB5 (Q96JB5 whole entry, looked up): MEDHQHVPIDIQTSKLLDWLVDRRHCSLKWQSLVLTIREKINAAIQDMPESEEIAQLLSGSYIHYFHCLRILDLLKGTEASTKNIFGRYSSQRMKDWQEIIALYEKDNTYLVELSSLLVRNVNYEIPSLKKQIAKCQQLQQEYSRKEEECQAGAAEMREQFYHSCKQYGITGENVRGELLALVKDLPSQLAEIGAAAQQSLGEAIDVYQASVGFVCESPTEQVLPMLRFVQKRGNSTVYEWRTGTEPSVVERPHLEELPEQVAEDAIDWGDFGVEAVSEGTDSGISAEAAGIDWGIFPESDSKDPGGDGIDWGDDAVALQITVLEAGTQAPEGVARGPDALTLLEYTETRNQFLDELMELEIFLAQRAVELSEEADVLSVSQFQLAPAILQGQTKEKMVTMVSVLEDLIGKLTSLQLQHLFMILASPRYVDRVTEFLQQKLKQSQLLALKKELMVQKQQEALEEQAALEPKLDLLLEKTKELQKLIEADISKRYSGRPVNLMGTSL
Sequence of UniProt Q9ULG6 (Q9ULG6 whole entry, looked up): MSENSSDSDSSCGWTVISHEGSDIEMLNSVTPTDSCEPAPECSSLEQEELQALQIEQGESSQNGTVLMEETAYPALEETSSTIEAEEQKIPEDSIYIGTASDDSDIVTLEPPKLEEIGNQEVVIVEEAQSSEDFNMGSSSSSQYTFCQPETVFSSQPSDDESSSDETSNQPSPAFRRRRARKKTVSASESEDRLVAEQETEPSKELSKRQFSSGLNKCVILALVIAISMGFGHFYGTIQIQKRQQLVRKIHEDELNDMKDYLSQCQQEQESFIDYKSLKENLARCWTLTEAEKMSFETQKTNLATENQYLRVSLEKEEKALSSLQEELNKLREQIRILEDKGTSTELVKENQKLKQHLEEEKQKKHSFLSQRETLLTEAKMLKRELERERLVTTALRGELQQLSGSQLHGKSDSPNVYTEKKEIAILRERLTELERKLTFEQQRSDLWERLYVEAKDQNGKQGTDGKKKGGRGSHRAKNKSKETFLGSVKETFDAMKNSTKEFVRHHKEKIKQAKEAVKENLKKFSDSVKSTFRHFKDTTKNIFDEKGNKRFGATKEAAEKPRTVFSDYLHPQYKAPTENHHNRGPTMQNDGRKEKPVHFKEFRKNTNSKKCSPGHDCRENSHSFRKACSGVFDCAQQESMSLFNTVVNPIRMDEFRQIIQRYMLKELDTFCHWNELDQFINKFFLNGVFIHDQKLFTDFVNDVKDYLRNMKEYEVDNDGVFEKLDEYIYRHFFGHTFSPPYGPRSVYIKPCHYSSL

| Target | log2 fold change (ibrutinib) | log2 fold change [1] | log2 fold change (ralimetinib) | log2 fold change [2] | log2 fold change [3] | log2 fold change [4] | log2 fold change [5] | log2 fold change [6] | log2 fold change [7] | log2 fold change [8] |
| --- | --- | --- | --- | --- | --- | --- | --- | --- | --- | --- |
| CFDP1 (UniProt Q9UEE9) | 0.032 | 0.014 | 0.051 | -0.015 | -0.052 | -0.014 | -0.027 | 0.021 | 0.027 | -0.012 |
| CDK5RAP3 isoform 4 (UniProt Q96JB5) | -0.01 | -0.001 | -0.022 | -0.022 | -0.016 | 0.004 | 0.013 | 0.025 | 0.017 | 0.014 |
| AURKA (UniProt O14965) | 0.348 | 0.144 | -0.042 | 0.037 | -0.051 | 0.034 | -0.039 | -0.042 | -0.005 | 0.007 |
| ATP6V1B1 (UniProt P15313) | -0.001 | 0 | 0.037 | -0.025 | -0.013 | 0.024 | -0.011 | 0.005 | 0.031 | -0.015 |
| C2CD5 isoform 3 (UniProt Q86YS7) | -0.005 | -0.026 | 0.016 | -0.123 | 0.019 | -0.018 | 0.023 | 0.071 | -0.004 | -0.068 |
| CBX1 (UniProt P83916) | -0.002 | 0.021 | -0.006 | -0.023 | -0.039 | -0.033 | -0.024 | 0.007 | -0.003 | -0.046 |
| CCNB2 (UniProt O95067) | -0.062 | 0.358 (active) | 0.028 | -0.028 | 0.023 | -0.011 | 0.017 | 0.022 | 0.037 | -0.079 |
| BRD4 (UniProt O60885) | -0.011 | -0.017 | 0.023 | -0.042 | -0.016 | -0.006 | 0.001 | 0.061 | 0.006 | -0.021 |
| C15orf41 (UniProt Q9Y2V0) | -0.028 | -0.013 | -0.018 | -0.029 | 0.063 | 0.006 | 0.045 | 0.023 | 0.13 | -0.106 |
| CALB2 (UniProt P22676) | 0.085 | 0.016 | 0 | -0.083 | -0.093 | -0.025 | -0.116 | 0.028 | -0.039 | -0.014 |
| CDC123 (UniProt O75794) | 0.025 | 0.022 | 0.06 | 0.008 | 0.027 | 0.045 | 0.016 | -0.071 | 0.031 | 0.003 |
| CCDC51 (UniProt Q96ER9) | 0.056 | 0.011 | -0.012 | 0.036 | -0.011 | 0.025 | 0.011 | -0.013 | 0.033 | 0.013 |
| BSDC1 (UniProt Q9NW68) | 0.048 | 0.008 | -0.004 | -0.023 | 0.062 | 0.038 | 0.01 | 0.022 | -0.047 | 0.011 |
| CCNK isoform 4 (UniProt O75909) | 0.09 | 0.007 | 0.042 | -0.01 | 0.012 | 0.015 | -0.017 | 0.024 | -0.037 | -0.007 |
| C5orf51 (UniProt A6NDU8) | 0.052 | -0.008 | 0.001 | -0.027 | 0.014 | -0.005 | 0.004 | 0.042 | 0.042 | -0.001 |
| CDC45 isoform 3 (UniProt O75419) | 0.034 | 0.045 | 0.014 | 0.021 | -0.005 | 0.036 | -0.006 | -0.032 | 0.031 | -0.004 |
| C19orf54 (UniProt Q5BKX5) | 0.041 | 0.003 | -0.018 | -0.055 | 0.028 | 0.012 | 0.06 | -0.041 | 0.013 | 0.063 |
| ATE1 isoform 2 (UniProt O95260) | 0.056 | 0.001 | -0.006 | 0.063 | -0.016 | 0.048 | -0.001 | -0.04 | -0.004 | 0.011 |
| ATP11A (UniProt P98196) | -0.02 | 0.091 | 0.122 | -0.046 | -0.017 | -0.019 | -0.065 | -0.006 | -0.074 | 0.02 |
| ATM (UniProt Q13315) | 0.027 | 0.253 (active) | 0.013 | -0.021 | 0.04 | 0.002 | -0.027 | -0.014 | -0.015 | -0.013 |
| ATG7 (UniProt O95352) | 0.014 | -0.008 | 0.026 | -0.016 | -0.022 | 0.021 | 0.002 | -0.001 | 0.011 | 0.027 |
| CARHSP1 (UniProt Q9Y2V2) | 0.053 | 0.021 | -0.024 | -0.032 | 0.017 | -0.029 | 0.006 | 0.014 | 0.009 | -0.008 |
| CHAF1A (UniProt Q13111) | 0.026 | -0.017 | 0.011 | 0.018 | 0.032 | 0.049 | -0.043 | 0.001 | 0.001 | 0.012 |
| CCAR2 (UniProt Q8N163) | 0.025 | -0.019 | 0.012 | -0.006 | -0.018 | 0 | 0.01 | 0.003 | 0.015 | -0.005 |
| CARD11 (UniProt Q9BXL7) | -0.097 | -0.023 | -0.02 | 0.003 | -0.075 | -0.041 | 0.025 | 0.01 | 0.051 | -0.143 |
| CCNY (UniProt Q8ND76) | 0 | -0.013 | -0.046 | -0.099 | 0.014 | -0.036 | 0.023 | 0.063 | 0.078 | 0.001 |
| C9orf72 (UniProt Q96LT7) | -0.079 | -0.004 | -0.011 | -0.021 | 0.025 | -0.066 | 0.014 | -0.003 | -0.023 | 0.038 |
| CHD5 (UniProt Q8TDI0) | -0.063 | 0.015 | 0 | 0.005 | -0.011 | 0.026 | -0.026 | -0.005 | 0.029 | 0.01 |
| CCPG1 isoform 5 (UniProt Q9ULG6) | 0.021 | -0.014 | 0.08 | 0.013 | 0.014 | -0.004 | -0.058 | -0.026 | -0.029 | -0.102 |
